This is a sample that favours compounds with a hit; in the whole collection about 9% have one here.
JMJD2A Tudor = JMJD2A Tudor domain (human) inhibition; Potency, µM (titrated, usually from 114 µM), for the others: at the top dose activity change, negative = inhibition, usual class: inhibitors; AID 504339; hit rate 4.4% among 390,000; AlphaScreen JMJD2A-Tudor / H3K4me3 peptide binding; also: % is scaled to controls: 0 for no effect and ±100 for the full control effect; nearly all actives have a fitted effect of over 50% in size
G9a block = G9a (human) methyltransferase inhibition; Potency, µM (top dose mostly 102 µM), without a hit: at the top dose activity, negative = inhibition, actives largely listed as inhibitors; AID 504332; Q96KQ7; hit rate 8.8% among 350,000; G9a H3K9 monomethylation, AlphaScreen, 2 h; also: % is scaled to controls: 0 for no effect and ±100 for the full control effect; nearly all actives have a fitted effect of over 75% in size
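Using a bead-based AlphaScreen, monomethylated H3K9 product from 2 h room-temperature reactions (G9a 20 nM, peptide 500 nM, SAM 20 uM) was detected with 0.5 ug/mL rabbit anti-H3K9me1 antibody.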
PLK1 PBD block = blocks phosphopeptide binding to human PLK1 polo-box domain | Plk1 PBD binding of FITC phosphopeptide, fluorescence polarization | P53350 | Potency, µM, without a hit: max response, negative = inhibition, most hits filed as inhibitors | hit rate 2.8% among 360,000; also: series mostly up to about 57 µM; % is scaled to controls: 0 for no effect and ±100 for the full control effect; nearly all actives have a fitted effect of over 65% in size
Target sequence (P53350 whole entry, looked up, the tested form may be a part): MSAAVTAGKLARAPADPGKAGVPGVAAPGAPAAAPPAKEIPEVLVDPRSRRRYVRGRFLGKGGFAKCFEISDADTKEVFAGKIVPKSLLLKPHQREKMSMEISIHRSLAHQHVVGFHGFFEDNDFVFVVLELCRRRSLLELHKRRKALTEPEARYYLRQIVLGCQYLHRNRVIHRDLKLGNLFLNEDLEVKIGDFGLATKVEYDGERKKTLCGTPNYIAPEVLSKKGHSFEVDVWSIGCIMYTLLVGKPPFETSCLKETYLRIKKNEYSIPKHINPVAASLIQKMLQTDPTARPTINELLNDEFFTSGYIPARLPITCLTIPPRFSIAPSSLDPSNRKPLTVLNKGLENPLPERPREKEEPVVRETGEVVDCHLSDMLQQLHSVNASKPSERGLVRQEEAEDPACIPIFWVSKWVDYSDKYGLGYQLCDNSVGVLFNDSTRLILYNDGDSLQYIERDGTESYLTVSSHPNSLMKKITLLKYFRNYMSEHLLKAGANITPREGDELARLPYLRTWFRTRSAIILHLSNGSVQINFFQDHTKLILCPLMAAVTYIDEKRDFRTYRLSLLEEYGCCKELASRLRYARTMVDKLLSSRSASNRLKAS
BAZ2B block = blocks human BAZ2B | Q9UIF8 | hit rate 4.4% among 360,000 | AlphaScreen BAZ2B-H3K14Ac peptide displacement | Potency, µM (top dose mostly 114 µM), for the others: at the highest dose activity change, negative = inhibition, most hits filed as inhibitors; also: % is scaled to controls: 0 for no effect and ±100 for the full control effect; nearly all actives have a fitted effect of over 60% in size
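BAZ2B (50 nM) with biotin-H3(5-23)K14Ac peptide (50 nM) in PBS pH 7.4, 0.01% Tween-20, preformed 30 min, then compound 30 min at room temperature; top concentration 110uM. AlphaScreen streptavidin donor/nickel chelate acceptor beads (10 ug/mL final), 20 min dark, signal read.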
HP1b binding inh = HP1-beta chromodomain-methylated histone interaction inhibition; AlphaScreen HP1-beta / biotin-H3K9me3 peptide binding; Potency, µM (highest dose often 114 µM), for the others: at the highest dose activity change, negative = inhibition, usual class: inhibitors; hit rate 0.56% among 390,000; also: nearly all actives have a fitted effect of over 70% in size
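Compound inhibition of the preformed complex between 50 nM HP1-beta and 50 nM biotinylated H3K9me3 peptide was read by AlphaScreen. Buffer was PBS pH 7.4 with 0.01% Tween-20. Incubations ran 30 min at room temperature, with 10 ug/mL donor/acceptor beads.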
ALOX12 inh = inhibitors of human 12S-lipoxygenase ALOX12; P18054; purified 12hLO, xylenol orange hydroperoxide absorbance; Potency, µM (titrated, usually from 108 µM), without a hit: at the highest dose activity change, negative = inhibition, usual class: inhibitors; hit rate 1.1% among 580,000; also: % is scaled to controls: 0 for no effect and ±100 for the full control effect
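Hydroperoxide product was detected by ferrous iron/xylenol orange as the 573 to 405 nm absorbance ratio. Arachidonic acid at 40 uM (final) was turned over for 30 min at room temperature by 150 nM human 12hLO, pH 7.0 Hepes buffer, after 15 min compound preincubation.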
Numbers without * were called inactive; ? = inconclusive; . = not tested or not shown; [ ] = dose if it differs, or a comment. Calls follow the shape of the dose curve; as a rule, active = well fitted curve in the direction sought with a large enough effect; inconclusive = small, poorly fitted or top-dose-only effect, or another doubt; inactive = no such curve, though single readings can be large; an effect the other way counts as inactive or inconclusive. Potency is read from the fitted curve at half-maximal effect.

SMILES | JMJD2A Tudor | G9a block | PLK1 PBD block | BAZ2B block | HP1b binding inh | ALOX12 inh
Cn1c(-c2ccccc2)cnc1SCC(N)=O | -14.5%[57.1 µM] | 0.2% | -5.2% | -2.9% | 60.5% | 30.3%
CC(=O)N1CCN(C(=S)NC(=O)c2ccc(F)cc2)CC1 | 1.58µM* | . | -9.8% | . | 10.2% | -12.3%
Cn1c(-c2ccccc2)cnc1NCc1cc(Cl)ccc1O | 35.5µM* | . | -4.6% | 56.2µM* | ? | ?
COC(=O)c1ccc(Oc2c(Cl)cccc2[N+](=O)[O-])cc1 | ? | -14.1%[59 µM] | 21.2µM* | ? | ? | -15.8%
COc1ccc(CCNC(=S)N2CCN(S(=O)(=O)c3ccc(C)cc3)CC2)cc1 | 2.7% | 50.1µM* | -25.2% | 10.4% | 5.5% | -1.0%
O=C(Nc1nc(-c2ccccn2)cs1)c1ccc([N+](=O)[O-])o1 | 22.4µM* | 6.31µM* | 13.4µM* | 20µM* | ? | ?
COc1ccc(Oc2c(C)nc(SCC(=O)c3ccc(Cl)cc3)[nH]c2=O)cc1 | -6.9% | -27.7% | ? | -4.2% | 28.3% | 4.7%
c1cncc(-c2nnc3n2CCN(CC2CC2)C3)c1 | . | . | . | . | . | -0.6%[12.5 µM]
Cc1ccc(NC(=O)COC(=O)C2CC3C=CC2C3)cc1S(=O)(=O)N1CCCCC1 (configuration not stated) | 56.2µM* | 14.4%[59 µM] | 21.2µM* | 7.5% | 8.9% | -17.5%
CN(CC(=O)Nc1ccc(F)c(F)c1F)C(=O)c1cc(-c2ccncc2)nc2ccccc12 | -28.3% | 56.2µM* | 0.8% | -7.0% | -4.4% | -18.1%
CC(=O)/C(=N/Nc1ccccc1)N1CCOCC1 | -15.8% | -19.0%[59 µM] | 0.0% | 3.3% | 32.5% | -7.1%
C=CCn1cccc(C(=O)Nc2ccc(OCC)cc2)c1=O | ? | -3.4% | 23.8µM* | -4.0% | 5.3% | -5.2%
COc1cc(C=NNc2ccccc2[N+](=O)[O-])cc(OC)c1OC | . | . | -7.5% | . | . | -9.7%
O=C(Nc1ccc(Oc2cccnc2)cc1)c1cccc([N+](=O)[O-])c1 | -13.5% | 7.5%[59 µM] | 2.4% | -31.2% | 23.5% | .
CCCS(=O)(=O)NC(=O)C1(C)CCCN(C(=O)c2oc3ccccc3c2C)C1 (configuration not stated) | . | . | -4.7% | . | . | 0.7%
O=C(NCc1ccc(F)cc1)c1cnccn1 | -2.1% | 4.4% | 5.1% | -14.4% | 21.8% | 2.9%
CCN(C(=O)COC(=O)c1nc2nc(C)cc(C)n2n1)C1CCCCC1 | 1.4% | -1.9% | -7.2% | 2.3% | 21.5% | 4.4%
COc1ccc(OC)c(NC(=O)COC(=O)c2ccc(OC)c(S(=O)(=O)N3CCCC3)c2)c1 | 0.7% | 11.4%[12.7 µM] | -10.1% | 3.3% | 31.6% | 175.3%
Cc1ccc(-c2nc3cnccn3c2Nc2ccc3c(c2)OCO3)cc1 | 50.1µM* | 39.8µM* | -3.2% | 39.8µM* | ? | ?
CCCN1CCCc2cc(CN(CCCN3CCOCC3)C(=O)Nc3ccc(CC)cc3)ccc21 | ? | 12.6µM* | . | 8.91µM* | ? | ?
Cc1ccccc1-c1nc(CS(=O)(=O)CC(=O)NCC(C)c2ccccc2)c(C)o1 (configuration not stated) | -29.0% | -11.8%[59 µM] | . | ? | 2.8% | -0.7%
Cc1ccc(OCC(=O)N/N=C\c2ccc(-c3cccc(C(=O)O)c3)o2)c(C)c1 | -35.7% | 35.5µM* | -30.0% | ? | -2.3% | 8.6%
Cn1cnc([N+](=O)[O-])c1SCC(=O)NN | -5.6% | 7.08µM* | -16.8% | ? | 21.1%[57 µM] | -17.3%
Cc1ccc2nc(-c3ccc(Cl)s3)c(Nc3ccc4c(c3)OCCO4)n2c1 | -26.7% | -7.7%[59 µM] | . | -13.0% | -4.7% | -18.1%
Cc1cc2c(cc1C)N[C@]1(C[C@H]3CCCC(=O)N4CC[C@@H](C1)[C@@H]34)C(=NC(C)(C)CC(C)(C)C)N2 | 22.4µM* | . | 9.8% | . | ? | -5.0%
SMILES | JMJD2A Tudor | G9a block | PLK1 PBD block | BAZ2B block | HP1b binding inh | ALOX12 inh
CC(C)(C)c1ccc(C[C@H](C(=O)O)N2C(=O)c3ccc(C(=O)O)cc3C2=O)cc1 | -22.8% | -6.2%[12.7 µM] | . | 1.0% | . | .
Cc1ccc(Cn2c(CN3CCOCC3)nc3ccccc32)cc1 | . | . | . | . | . | -6.0%
C=CCn1cccc(C(=O)Nc2ccc(N(C)C)cc2)c1=O | ? | 12.6µM* | 0.4% | -27.3% | -21.3% | .
O=C(/C=C/c1ccccc1)NCCSCc1ccccc1 | ? | ? | 29.9µM* | 7.0% | ? | -18.4%
COc1ccccc1N1CCN(C(c2ccc(C)cc2)c2nnnn2C(C)C)CC1 (configuration not stated) | -14.1% | ? | -2.0% | -31.2% | 9.0% | 33.5%
COc1cccc(C2=CC(c3ccccc3)n3ncnc3N2)c1 (configuration not stated) | . | ? | . | 56.2µM* | . | .
